Reference: PubChem BioAssay (NCI)
About 79,000 compounds went through this panel and 15% of them were active in at least one assay; those are over-represented in the sample as a whole. No stated cut-off is given here; in the data, active means growth inhibition above about 70%; inactive means the rest.

What was measured:
[1] = NCI Yeast Anticancer Drug Screen. Data for the rad52 strain (AID 147);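 further: 0% = growth of vehicle-treated control cultures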; settings: S. cerevisiae rad52 mutant growth inhibition, hits give high values
Summary of the method: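 Measured: yeast growth inhibition. System: strain with a defined DNA damage repair alteration. Reference: vehicle-treated control cultures.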

[2] = NCI Yeast Anticancer Drug Screen. Data for the wt1 strain (AID 149);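 further: 0% = growth of vehicle-treated wt1 cultures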; settings: S. cerevisiae wt1 strain (SPY 50644) growth inhibition, hits give high values
Summary of the method: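 Readout: yeast growth inhibition, normalised to vehicle controls, in the wt1 strain exposed to test compounds.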

[3] = NCI Yeast Anticancer Drug Screen. Data for the rad50EPP+ strain (AID 151);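 further: 0% = growth of vehicle-treated control cultures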; settings: S. cerevisiae rad50 mutant strain, hits give high values
Summary of the method: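 One strain with a rad50 alteration (rad50EPP+) was compound-treated, its growth then compared to that of vehicle controls.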

[4] = NCI Yeast Anticancer Drug Screen. Data for the mgt1 strain (AID 153); settings: S. cerevisiae mgt1 mutant growth inhibition, hits give high values
Summary of the method: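 After exposure of the mgt1 yeast mutant to compound, growth was measured and reported as inhibition compared with vehicle controls.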

[5] = NCI Yeast Anticancer Drug Screen. Data for the rad50 strain (AID 155);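 further: 0% = growth of vehicle-only cultures of the same strain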; settings: S. cerevisiae rad50 strain growth inhibition, hits give high values
Summary of the method: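 Compounds were tested on a yeast strain with an engineered DNA damage repair alteration; the reported value is growth inhibition normalised to vehicle treatment.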

[6] = NCI Yeast Anticancer Drug Screen. Data for the mec2-1 strain (AID 157); settings: S. cerevisiae mec2-1 strain, hits give high values
Summary of the method: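 Test agents were screened against the mec2-1 yeast strain, with defined DNA repair or cell cycle alteration. Growth was scored as inhibition against vehicle-only controls.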

[7] = NCI Yeast Anticancer Drug Screen. Data for the rad14 strain (AID 159);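 further: 0% = growth of vehicle-treated control cultures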; settings: S. cerevisiae rad14 strain growth inhibition, hits give high values
Summary of the method: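 Compound-treated yeast with a defined DNA-repair lesion; growth inhibition normalised to vehicle-treated cultures.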

[8] = at 5.0 µM (retest, dose inferred, filed as 0.5)
[9] = at 50.0 µM (retest, dose inferred, filed as 5.0)

Measured: growth inhibition

Cc1ccc2ccc3cccc4ccc1c2c34
inactive: [1]; at 1.2 µM -1% | [1]; at 3.7 µM 0% | [1]; at 11.0 µM 5% | [1]; at 33.0 µM 23% | [1]; at 100.0 µM 27% | [2]; at 1.2 µM -2% | [2]; at 3.7 µM -2% | [2]; at 11.0 µM -3% | [2]; at 33.0 µM 2% | [2]; at 100.0 µM 15% | [3]; at 1.2 µM -2% | [3]; at 3.7 µM 4% | [3]; at 11.0 µM 20% | [3]; at 33.0 µM 33% | [3]; at 100.0 µM 31% | [4]; at 1.2 µM -1% | [4]; at 3.7 µM -1% | [4]; at 11.0 µM -3% | [4]; at 33.0 µM -3% | [4]; at 100.0 µM 18% | [5]; at 1.2 µM 4% | [5]; at 3.7 µM 49% | [5]; [8] -1% | [5]; at 11.0 µM 21% | [5]; at 33.0 µM 37% | [5]; [9] 41% | [5]; at 50.0 µM 25.6% | [5]; at 100.0 µM 66% | [6]; at 1.2 µM -1% | [6]; at 3.7 µM 0% | [6]; [8] 3% | [6]; at 11.0 µM 2% | [6]; at 33.0 µM 13% | [6]; [9] 12% | [6]; at 50.0 µM 4.75% | [6]; at 100.0 µM 26% | [7]; at 1.2 µM 1% | [7]; at 3.7 µM 0% | [7]; at 11.0 µM 3% | [7]; at 33.0 µM 14% | [7]; at 100.0 µM 23%
